# PubChem BioAssay (Tox21)
# Where “and” joins values, the source holds several entries; their conditions need not be identical. Equal entries are not always repeated. Results filed as inconclusive are left out. Where a call stands in place of a potency, no number is given. Calls of active or inactive are those of the source. Unless noted, calls follow the shape of the dose curve; as a rule, active = well fitted curve in the direction sought with a large enough effect in the repeat runs; inconclusive = weak or mixed curves; inactive = no such curve, though single readings can be large; an effect the other way counts as inactive or inconclusive.
# Legend:
# [1] = qHTS assay for small molecule agonists of the p53 signaling pathway (AID 651631; calls by dose curve; also: nearly all actives have a fitted effect of over 15% in size; also: potency is read from the fitted curve at half-maximal effect)
# Method in brief: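 Quantitative high-throughput format: 4,000 p53RE-bla HCT-116 cells/well, 5 h pre-incubation, 16 h compound exposure at 37 °C, 2 h room-temperature substrate step, fluorescence intensity measured.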
# [2] = qHTS assay for small molecules that induce genotoxicity in human embryonic kidney cells expressing luciferase-tagged ATAD5 (AID 651632); also: nearly all actives have a fitted effect of over 15% in size
# Method in brief: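 Test compounds were delivered by pin tool onto HEK293T reporter cells (2,000/well) expressing ATAD5 fused to luciferase. After 16 hr at 37C, 5% CO2, Amplite was added for 30 min at room temperature and luminescence was measured.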
# [3] = qHTS assay for small molecule agonists of the p53 signaling pathway - cell viability (AID 651633; calls by dose curve;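 also: p53RE-bla HCT reporter cells with a stable beta-lactamase p53 reporter; series mostly up to about 83 µM; nearly all actives have a fitted effect of over 30% in size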)
# Method in brief: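 Viability counter-read: CellTiter-Glo luminescence (30 min, room temperature) in the same p53RE-bla plates. These plates had been exposed to compounds for 16 h at 37 C.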
# [4] = qHTS assay for small molecules that induce genotoxicity in human embryonic kidney cells expressing luciferase-tagged ATAD5 - cell viability (AID 651634; calls by dose curve; also: nearly all actives have a fitted effect of over 25% in size; also: potency is read from the fitted curve at half-maximal effect)
# Method in brief: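 Quantitative high-throughput format. HEK293T cells expressing ATAD5 fused to luciferase were plated at 2,000 cells/well and treated 15.5 hr with compound versus DMSO. Viability was determined by fluorescent live-cell protease substrate, 30 min at 37C.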
# [5] = qHTS assay for small molecule disruptors of the mitochondrial membrane potential - cell viability (AID 720634; calls by dose curve;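 also: human HepG2 liver cancer cells; series mostly up to about 83 µM; nearly all actives have a fitted effect of over 20% in size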)
# Method in brief: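 Same-well counter-screen: following the MMP dye addition, CellTiter-Glo was added to 1 hr compound-treated HepG2 cells and luminescence read after 30 min at room temperature.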
# [6] = qHTS assay for small molecule disruptors of the mitochondrial membrane potential (AID 720635); also: potency is read from the fitted curve at half-maximal effect
# Method in brief: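 Mitochondrial membrane potential tracked with Mito-MPS dye, red aggregates (ex 540/em 590 nm) against green monomers (ex 490/em 535 nm). Compound treatment 1 hr at 37C, dye 30 min in HepG2.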
# [7] = qHTS assay to test for compound auto fluorescence at 590 nm (red) in HepG2 cells (AID 720674)
# Method in brief: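 Red autofluorescence (Ex/Em 540/590 nm, Rose Bengal sodium equivalents) was measured in HepG2 cells, 2,000 per well in MEM plus 10% FBS, plated overnight at 37 C. Readings were taken 1 hr after adding 23 nL compound or DMSO, at 37 C and 5% CO2.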
# [8] = qHTS assay to test for compound auto fluorescence at 535 nm (green) in HepG2 cells (AID 720675)
# [9] = qHTS assay to test for compound auto fluorescence at 460 nm (blue) in HEK293 cells (AID 720678); also: potency is read from the fitted curve at half-maximal effect
# Method in brief: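 HEK293 cells (2,000/well, medium with 10% dialyzed FBS) attached 4-5 hr, then exposed to compound overnight at 37C, 5% CO2. Blue fluorescence read at 405/460 nm, with triamterene as reference fluorophore.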
# [10] = qHTS assay to test for compound auto fluorescence at 590 nm (red) in HEK293 cells (AID 720679)
# Method in brief: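 HEK293 cells (2,000/well, 10% dialyzed FBS) attached 4-5 hr, then dosed with compound or DMSO and incubated overnight at 37C, 5% CO2. Red fluorescence read at 540/590 nm, Rose Bengal sodium as reference fluorophore.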
# [11] = qHTS assay to test for compound auto fluorescence at 535 nm (green) in HEK293 cells (AID 720680)
# [12] = qHTS assay to test for compound auto fluorescence at 460 nm (blue) in HEK293 cell free culture (AID 720681); also: potency is read from the fitted curve at half-maximal effect
# Method in brief: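 Blue fluorescence (Ex 405/Em 460 nm, triamterene-equivalent) was read immediately after pin transfer of compound or DMSO into medium (DMEM, 10% FBS) without cells.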
# [13] = qHTS assay to test for compound auto fluorescence at 535 nm (green) in HEK293 cell free culture (AID 720682)
# Method in brief: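 Measurement is a direct plate read of green fluorescence (485 nm in, 535 nm out) after compound addition to serum-supplemented DMEM lacking cells, with fluorescein used to express intensities.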
# [14] = qHTS assay to test for compound auto fluorescence at 590 nm (red) in HEK293 cell free culture (AID 720683)
# Method in brief: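 Red-channel autofluorescence of compounds in culture medium (DMEM, 10% FBS), no cells, measured at 540/590 nm. Rose Bengal sodium is the reference fluorophore for equivalence.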
# [15] = qHTS assay to test for compound auto fluorescence at 590 nm (red) in HepG2 cell free culture (AID 720684)
# Method in brief: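 No cells present: MEM + 10% FBS only. Compound pinned in, red label read (540/590 nm). Activity = fluorescence equivalent to Rose Bengal sodium.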
# [16] = qHTS assay to test for compound auto fluorescence at 460 nm (blue) in HepG2 cell free culture (AID 720685); also: potency is read from the fitted curve at half-maximal effect
# Method in brief: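 Cell-free plates of MEM plus 10% FBS received 23 nL compound or DMSO vehicle; blue-channel (405/460 nm) intensity scored against triamterene as reference fluorophore.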
# [17] = qHTS assay to test for compound auto fluorescence at 535 nm (green) in HepG2 cell free culture (AID 720686)
# [18] = qHTS assay to test for compound auto fluorescence at 460 nm (blue) in HepG2 cells (AID 720687); also: potency is read from the fitted curve at half-maximal effect
# Method in brief: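 Blue-channel autofluorescence (Ex/Em 405/460 nm, triamterene-equivalent) was measured after 1 hr compound exposure at 37 C, 5% CO2. Cells were HepG2, plated overnight at 37 C in MEM plus 10% FBS.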
# [19] = biological target: Glucocorticoid receptor (Homo sapiens) (UniProt P04150); assay: qHTS assay to identify small molecule agonists of the glucocorticoid receptor (GR) signaling pathway (AID 720691; active = well fitted activation curve with a large enough effect in the signal ratio in the repeat runs, not every such curve was filed as active; the % refers to the signal ratio)
# Sequence of Glucocorticoid receptor (Homo sapiens) (P04150 whole entry, looked up): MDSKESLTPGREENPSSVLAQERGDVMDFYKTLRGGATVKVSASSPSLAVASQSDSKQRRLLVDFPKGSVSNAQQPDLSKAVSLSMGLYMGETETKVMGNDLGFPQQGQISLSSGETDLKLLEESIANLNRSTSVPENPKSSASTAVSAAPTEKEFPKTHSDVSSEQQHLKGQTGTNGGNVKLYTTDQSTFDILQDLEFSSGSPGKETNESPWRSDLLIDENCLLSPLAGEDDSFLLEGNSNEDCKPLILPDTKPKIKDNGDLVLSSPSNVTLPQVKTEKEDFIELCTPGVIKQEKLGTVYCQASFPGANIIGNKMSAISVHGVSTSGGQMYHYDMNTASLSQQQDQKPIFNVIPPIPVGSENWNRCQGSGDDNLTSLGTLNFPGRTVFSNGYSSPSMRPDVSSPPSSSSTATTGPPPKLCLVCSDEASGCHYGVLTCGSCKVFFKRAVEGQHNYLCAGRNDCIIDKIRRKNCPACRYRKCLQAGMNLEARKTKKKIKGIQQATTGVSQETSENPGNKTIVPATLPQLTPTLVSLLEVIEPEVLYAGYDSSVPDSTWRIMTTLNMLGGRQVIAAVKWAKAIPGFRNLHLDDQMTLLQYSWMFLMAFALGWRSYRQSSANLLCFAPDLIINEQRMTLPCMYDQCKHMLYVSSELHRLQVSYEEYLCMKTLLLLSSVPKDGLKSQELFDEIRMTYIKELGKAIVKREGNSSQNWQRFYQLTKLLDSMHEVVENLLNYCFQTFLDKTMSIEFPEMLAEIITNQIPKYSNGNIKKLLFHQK
# Method in brief: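 A HeLa cervical cancer line expressing GR and a glucocorticoid response element-driven beta-lactamase gene is treated with compounds for 18 h; LiveBLAzer B/G FRET substrate is then applied and fluorescence read.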
# [20] = biological target: Glucocorticoid receptor (Homo sapiens) (UniProt P04150); assay: qHTS assay to identify small molecule antagonists of the glucocorticoid receptor (GR) signaling pathway (AID 720692; active = well fitted inhibition curve with a large enough effect in the signal ratio in the repeat runs, not every such curve was filed as active; the % refers to the signal ratio)
# Method in brief: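 GRE-bla HeLa line, dex-stimulated (5 nM final). Compound exposure 18 h, 37 C. Beta-lactamase FRET read after 2 h RT substrate.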
# Tags tell the direction and shape of the fitted curve or compound fluorescence and quenching.
Structure (SMILES),Potency [1],Potency [2],Potency [3],Potency [4],Potency [5],Potency [6],outcome [7],outcome [8],Potency [9],outcome [10],outcome [11],Potency [12],outcome [13],outcome [14],outcome [15],Potency [16],outcome [17],Potency [18],outcome [19],Potency [20]
CCCCCNCCCCC,inactive,inactive,inactive,inactive,inactive,inactive,inactive,inactive,inactive,inactive,inactive,inactive,inactive,inactive,inactive,inactive,inactive,inactive,,
CCCCCCCCCCCCCC(=O)O,inactive,inactive,inactive,inactive,inactive,inactive,inactive,inactive,inactive,inactive,inactive,inactive,inactive,inactive,inactive,inactive,inactive,inactive,inactive,inactive
CC/C=C(\C(=O)N[C@@H]1C(=O)N2C(C(=O)OCOC(=O)C(C)(C)C)=C(COC(N)=O)CS[C@H]12)c1csc(N)n1,inactive,inactive,inactive,inactive,inactive,inactive,inactive,inactive,inactive,inactive,inactive,inactive,inactive,inactive,inactive,inactive,inactive,inactive,inactive,inactive
CCn1cc(C(=O)O)c(=O)c2cc3c(cc21)OCO3,inactive,inactive,inactive,inactive,inactive,inactive,inactive,inactive,inactive,inactive,inactive,inactive,inactive,inactive,inactive,inactive,inactive,inactive,,
CC1(C)[C@@H](O[C@H]2O[C@H](C(=O)O)[C@@H](O)[C@H](O)[C@H]2O[C@@H]2O[C@H](C(=O)O)[C@@H](O)[C@H](O)[C@H]2O)CC[C@]2(C)[C@H]3C(=O)C=C4[C@@H]5C[C@@](C)(C(=O)O)CC[C@]5(C)CC[C@@]4(C)[C@]3(C)CC[C@@H]12,inactive,inactive,inactive,inactive,inactive,inactive,inactive,inactive,inactive,inactive,inactive,inactive,inactive,inactive,inactive,inactive,inactive,inactive,,
OCc1ccc(Cl)cc1Cl,inactive,inactive,inactive,inactive,inactive,inactive,inactive,inactive,inactive,inactive,inactive,inactive,inactive,inactive,inactive,inactive,inactive,inactive,,
CCCOC(=O)NCCCN(C)C,inactive,inactive,inactive,inactive,inactive,inactive,inactive,inactive,inactive,inactive,inactive,inactive,inactive,inactive,inactive,inactive,inactive,inactive,,
CCc1cccc(O)c1,inactive,inactive,inactive,inactive,inactive,inactive,inactive,inactive,inactive,inactive,inactive,inactive,inactive,inactive,inactive,inactive,inactive,inactive,,
COc1ccccc1[N+](=O)[O-],inactive,inactive,inactive,inactive,inactive,inactive,inactive,inactive,inactive,inactive,inactive,inactive,inactive,inactive,inactive,inactive,inactive,inactive,,
OB(O)O,inactive,inactive,inactive,inactive,inactive,inactive,inactive,inactive,inactive,inactive,inactive,inactive,inactive,inactive,inactive,inactive,inactive,inactive,inactive,inactive
O=C1C(N(CO)C(=O)NCO)N(CO)C(=O)N1CO (stereo not drawn),inactive,inactive,inactive,inactive,inactive,inactive,inactive,inactive,inactive,inactive,inactive,inactive,inactive,inactive,inactive,inactive,inactive,inactive,,
CCc1cccc(CC)c1N,inactive,inactive,inactive,inactive,inactive,inactive,inactive,inactive,inactive,inactive,inactive,inactive,inactive,inactive,inactive,inactive,inactive,inactive,inactive,inactive
COc1ccc([C@@H]2CC(=O)c3c(O)cc(O[C@@H]4O[C@H](CO[C@@H]5O[C@@H](C)[C@H](O)[C@@H](O)[C@H]5O)[C@@H](O)[C@H](O)[C@H]4O)cc3O2)cc1OC,inactive,inactive,inactive,inactive,inactive,inactive,inactive,inactive,inactive,inactive,inactive,inactive,inactive,inactive,inactive,inactive,inactive,inactive,,
CC(=O)OC(C)(C)C1CC=C(C)CC1 (stereo not drawn),inactive,inactive,inactive,inactive,inactive,inactive,inactive,inactive,inactive,inactive,inactive,inactive,inactive,inactive,inactive,inactive,inactive,inactive,,
Cc1nnc(NS(=O)(=O)c2ccc(N)cc2)s1,inactive,inactive,inactive,inactive,inactive,inactive,inactive,inactive,inactive,inactive,inactive,inactive,inactive,inactive,inactive,inactive,inactive,inactive,,
c1cnc2c(c1)ccc1cccnc12,30.9 µM (active) and 24.3 µM (active),inactive,inactive,6.92 µM (active) and 3.86 µM (active) and 7.7 µM (active),inactive,30.6 µM (active),inactive,inactive,inactive,inactive,inactive,inactive,inactive,inactive,inactive,inactive,inactive,inactive,,
NC(=O)NC(N)=O,inactive,inactive,inactive,inactive,inactive,inactive,inactive,inactive,inactive,inactive,inactive,inactive,inactive,inactive,inactive,inactive,inactive,inactive,,
O=C(c1ccccc1)c1ccc(O)c(O)c1O,inactive,inactive,inactive,inactive,inactive,48.6 µM (active),inactive,inactive,inactive,inactive,inactive,inactive,inactive,inactive,inactive,inactive,inactive,inactive,inactive,inactive
CCCCC(CC)COC(=O)c1ccc(C(=O)OCC(CC)CCCC)cc1 (stereo not drawn),inactive,inactive,inactive,inactive,inactive,inactive,inactive,inactive,inactive,inactive,inactive,inactive,inactive,inactive,inactive,inactive,inactive,inactive,,
CCCCCCCCC(=O)O,inactive,inactive,inactive,inactive,inactive,inactive,inactive,inactive,inactive,inactive,inactive,inactive,inactive,inactive,inactive,inactive,inactive,inactive,inactive,inactive
O=[N+]([O-])c1ccccc1C(F)(F)F,inactive,inactive,inactive,inactive,inactive,inactive,inactive,inactive,inactive,inactive,inactive,inactive,inactive,inactive,inactive,inactive,inactive,inactive,,
N[C@@H](Cc1cc(I)c(Oc2ccc(O)c(I)c2)c(I)c1)C(=O)O,inactive,inactive,inactive,inactive,inactive,23.7 µM (active),inactive,inactive,inactive,inactive,inactive,inactive,inactive,inactive,inactive,inactive,inactive,inactive,inactive,
OC[C@H]1O[C@@H](Oc2ccc(O)cc2)[C@H](O)[C@@H](O)[C@@H]1O,inactive,inactive,inactive,inactive,inactive,inactive,inactive,inactive,inactive,inactive,inactive,inactive,inactive,inactive,inactive,inactive,inactive,inactive,,
Cc1ccc(C)c(S(=O)(=O)O)c1,inactive,inactive,inactive,inactive,inactive,inactive,inactive,inactive,inactive,inactive,inactive,inactive,inactive,inactive,inactive,inactive,inactive,inactive,,
COCN(COC)c1nc(N(COC)COC)nc(N(COC)COC)n1,inactive,inactive,inactive,inactive,inactive,inactive,inactive,inactive,inactive,inactive,inactive,inactive,inactive,inactive,inactive,inactive,inactive,inactive,inactive,inactive
Cc1ccccc1C=O,inactive,inactive,inactive,inactive,inactive,inactive,inactive,inactive,inactive,inactive,inactive,inactive,inactive,inactive,inactive,inactive,inactive,inactive,inactive,inactive
Nc1nc(N)c2nc(-c3ccccc3)c(N)nc2n1,26.6 µM (active) and 15.5 µM (active) and 34.4 µM (active),inactive,inactive,inactive,inactive,inactive,inactive,inactive,14.1 µM [fluorescent] (active) and 31.6 µM [fluorescent] (active) and 35.5 µM [fluorescent] (active),inactive,inactive,12.6 µM (active) and 39.8 µM (active),inactive,inactive,inactive,12.6 µM [fluorescent] (active) and 39.8 µM [fluorescent] (active),inactive,12.6 µM [fluorescent] (active) and 39.8 µM [fluorescent] (active),,
